Screening results: PubChem BioAssay, National Center for Advancing Translational Sciences (NCATS)
DT40 TDP1 CPT = qHTS for Inhibitors of human tyrosyl-DNA phosphodiesterase 1 (TDP1): qHTS in cells in presence of CPT | 420,000 tested, 12% active | chicken DT40 Tdp1-/-;hTDP1 cells + 20 nM CPT, ATP luminescence, 48 h | AID 686979, 2013 | Potency, µM (series often up to 46.2 µM), usual class: inhibitors; note: nearly all actives have a fitted effect of over 55% in size
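Cell growth measured by CellTiter-Glo luminescence after a minimum 48 h, 37 C compound exposure with 20 nM CPT in Tdp1-knockout DT40 cells stably expressing hTDP1, seeded 400/well; qHTS titration format.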
D3 ag = qHTS of D3 Dopamine Receptor Agonist: qHTS; D(3) dopamine receptor (Homo sapiens), P35462; D3R DiscoveRx beta-arrestin cells, luminescence, 90 min; max activation, %; 410,000 tested, 0.58% active; in the data active = max activation above about 30%
Target sequence (P35462 whole entry, looked up): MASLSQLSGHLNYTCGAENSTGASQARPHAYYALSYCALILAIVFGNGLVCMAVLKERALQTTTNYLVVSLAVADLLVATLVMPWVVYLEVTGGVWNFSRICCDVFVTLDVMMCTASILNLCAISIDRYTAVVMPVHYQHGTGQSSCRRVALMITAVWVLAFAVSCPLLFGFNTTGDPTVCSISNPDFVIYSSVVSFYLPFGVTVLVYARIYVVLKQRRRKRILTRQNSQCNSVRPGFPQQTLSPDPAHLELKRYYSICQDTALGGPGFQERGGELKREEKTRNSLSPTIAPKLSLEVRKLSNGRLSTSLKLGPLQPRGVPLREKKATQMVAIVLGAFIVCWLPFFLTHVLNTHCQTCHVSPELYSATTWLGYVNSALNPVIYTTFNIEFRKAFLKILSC
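Agonist mode: compounds and dopamine controls were applied to plated cells for 90 min at 37 degrees C after an overnight attachment at 1500 cells/well. Luminescent read-out followed 30 - 60 minutes at room temperature with DiscoveRx detection reagent.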
DT40 TDP1 no CPT = qHTS for Inhibitors of human tyrosyl-DNA phosphodiesterase 1 (TDP1): qHTS in cells in absence of CPT; DT40 Tdp1-/- hTDP1 cells, no CPT, ATP luminescence, 48 h; Potency, µM (top dose mostly 46.2 µM), usual class: inhibitors; 420,000 tested, 15% active; note: nearly all actives have a fitted effect of over 55% in size
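DT40 Tdp1-/-;hTDP1 cells, no CPT (DMSO vehicle only), 400 cells/well; compounds pin-transferred; ≥48 hr, 37 °C; CellTiter-Glo 30 min RT dark, luminescence read.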
ClpP mod = qHTS Assay for Activators of ClpP; purified B. subtilis ClpP, FRET peptide cleavage, 20 min; 340,000 tested, 1.9% active; ATP-dependent Clp protease proteolytic subunit (Bacillus subtilis (strain 168)), P80244; Potency, µM (highest dose often 57.5 µM); active = well fitted falling curve with a large enough effect; inconclusive = small, poorly fitted or top-dose-only effect; inactive = no such curve, though single readings can be large or run the other way; note: the source files actives as falling curves though it sought activators and does not explain the sign; nearly all actives have a fitted effect of over 65% in size
Target sequence (P80244 whole entry, looked up): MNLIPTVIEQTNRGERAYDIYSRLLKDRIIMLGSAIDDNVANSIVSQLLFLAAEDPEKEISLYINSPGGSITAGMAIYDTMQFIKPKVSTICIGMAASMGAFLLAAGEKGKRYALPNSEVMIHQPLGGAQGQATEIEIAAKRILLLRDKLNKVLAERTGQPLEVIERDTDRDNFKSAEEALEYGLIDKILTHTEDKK
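Purified B. subtilis ClpP, 10 microg/mL final in Tris/HCl pH8 with KCl, BSA, glycerol and Tween-20, cleaved an Abz/nitrotyrosine-quenched decapeptide. Fluorescence (ex 320, em 430) was read at 0 and 20 min at room temperature. Delta was normalized to 5.8 microM ADEP and DMSO/no-enzyme controls.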
IL1B secr inh = qHTS for Inhibitors of Inflammasome Signaling: IL-1-beta AlphaLISA Primary Screen | THP-1 LPS/ATP IL-1B secretion, AlphaLISA, 16 h; stronger effect = lower value | activity change, % at 57.5 µM | 360,000 tested, 4.7% active | AID 743279, 2014; in the data active = activity change below about -50%; inconclusive = mostly about -30% to -49%
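Secreted IL-1B measured by AlphaLISA bead assay after 16 h compound exposure of THP-1 cells; compounds (final up to 57.5 uM) added 1 h before LPS (250 ng/mL) and ATP (1.25 mM) stimulation; lower signal means less secretion.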
D3 antag = qHTS of D3 Dopamine Receptor Antagonist: qHTS | D(3) dopamine receptor (Homo sapiens), P35462 | D3R cells, DiscoveRx beta-arrestin luminescence, antagonist mode; stronger effect = lower value | max response, negative = inhibition, % | 360,000 tested, 2.5% active | AID 652054, 2013; in the data active = max response below about -50%; inconclusive = no clear call, values can overlap the other calls
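Cells expressing the human receptor were seeded at 1500 cells/well, incubated overnight at 37 degrees C in 5% CO2, then exposed to library compounds with dopamine controls for 90 minutes at 37 degrees C before luminescent detection.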
A number is an active result; - = inactive; ? = inconclusive; . = no result shown. Shown are actives, neighbours in structure and some others; about 21% of the full set was active somewhere. Unless noted, calls come from the whole dose curve; as a rule, active = well fitted inhibition curve with a large enough effect; inconclusive = small, poorly fitted or top-dose-only effect; inactive = flat fitted curve, though single readings scatter.

SMILES	DT40 TDP1 CPT	D3 ag	DT40 TDP1 no CPT	ClpP mod	IL1B secr inh	D3 antag
O=c1cc(CSc2nnc(COc3cccc4ccccc34)o2)c2ccccc2[nH]1	?	-	?	.	-	-
CCOCCC(=O)Nc1ccc2c(c1)c(=O)n(C)n2Cc1cccc(C(F)(F)F)c1	-	-	-	-	-	-
CCN(Cc1ccccc1)C(=O)COC(=O)[C@@H]1CCCN1C(=O)c1cccs1	-	-	-	.	-	-
CC(C)Oc1ccc(CN=C(N)N=C(N)N)cc1Cl	?	-	13µM	.	-	-
COC(=O)Nc1nnc(-c2ccncc2)s1	?	-	-	?	-	-
Cc1ccc(CCNC(=O)c2ccc(CSCc3ccccc3C)o2)cc1	?	-	16µM	-	.	.
O=C1/C(=C/c2cccnc2)SC(=S)N1Cc1ccco1	23.1µM	-	20.6µM	-	-97.0	-
O=c1[nH]c2cc([N+](=O)[O-])ccc2c2ccc([N+](=O)[O-])cc12	9.2µM	-	15µM	-	-	-
O=C(Nc1cccc(C(F)(F)F)c1)c1cc2c(=O)c3ccccc3oc2nc1C(F)(F)F	?	-	29µM	-	-	-
COc1cc(C(=O)NCc2cccs2)ccc1OCc1c(C)noc1C	-	-	?	-	-	-
C=C(NC(=O)C(=C)NC(=O)c1csc(C2=NC3c4csc(n4)C4NC(=O)c5csc(n5)C(C(C)(O)C(C)O)NC(=O)C5CSC(=N5)/C(=C/C)NC(=O)C(C(C)O)NC(=O)c5csc(n5)C3(CC2)NC(=O)C(C)NC(=O)C(=C)NC(=O)C(=C)NC(=O)C(C(C)C)NC2C=Cc3c(C(C)O)cc(nc3C2O)C(=O)OC4C)n1)C(N)=O (configuration not stated)	1µM	-	0.92µM	-	-67	-
CNC(=O)c1cc2n(n1)CCCN(Cc1ccc(F)cc1)C2=O	?	-	?	-	.	.
CCC(Sc1nc2ccccc2c2nc(CCc3c(C)n[nH]c3C)nn12)C(=O)Nc1ccccc1F (configuration not stated)	-	-	-	-	.	.
CC(=O)NCCc1ccc(C(=O)COC(=O)C2CCCCC2)cc1	-	-	-	-	-	-
CN(C)c1ccc(-c2n(C)c3ccccc3[n+]2C)cc1	1.6µM	-	0.82µM	-	-80	-
Cc1noc(C)c1COc1ccc(C(=O)N2CCN(c3cccc(Cl)c3)CC2)cc1	?	-	?	-	?	-
O=C(OCCN1C(=O)c2ccccc2C1=O)c1cc(S(=O)(=O)N2CCOCC2)ccc1F	-	-	-	-	-	-
CCOc1ccc2[nH]c3c(N4CCN(C(=O)c5ccco5)CC4)ncnc3c2c1	16µM	-	13µM	.	-	-
C=Cc1ccc(Cn2c(C(=O)O)c(CNCc3ccccc3)c3ccc(C)cc32)cc1	7.31µM	-	4.61µM	-	.	.
Cc1ccc(C(=O)COC(=O)c2cnccn2)cc1	-	-	-	-	-	-
CCn1nnc(NC(=O)c2ccco2)n1	-	-	-	.	-	-
CN(C)c1ccc(CN(CC2CCCO2)C(=O)c2ccc(Br)cc2)cc1 (configuration not stated)	?	-	-	-	.	.
CC(C)(C)NCC(O)COc1ccccc1C(C)(C)C (configuration not stated)	?	-	?	-	?	-
CC1=C(C(=O)N(C(C)C)C(C)C)CC(CC(=O)NC2CC2)C(=O)N1Cc1ccc(F)cc1 (configuration not stated)	-	-	-	-	-	-
COC(=O)c1c(NC(=O)C2COc3ccccc3O2)sc2c1CCN(C(C)=O)C2 (configuration not stated)	12µM	-	?	-	-	-
SMILES	DT40 TDP1 CPT	D3 ag	DT40 TDP1 no CPT	ClpP mod	IL1B secr inh	D3 antag
CCN(C(=O)c1c(C)oc2ncnc(N3CCCCC3)c12)c1cc(C)ccc1C	?	-	18µM	-	.	.
O=[N+]([O-])c1ccc(N2CCN(Cc3cccc([N+](=O)[O-])c3)CC2)cc1	?	-	4.11µM	.	-62.0	-
CCc1nc(Nc2ccc(OC)cc2OC)c2oc3ccccc3c2n1	7.3µM	-	21µM	.	-	-
CN(C)c1ccc(NS(=O)(=O)c2cccc(Cl)c2)cc1	-	-	10.3µM	-	-	-
C=CCN1C(=O)/C(=c2\sc3nc(=O)c(Cc4ccccc4)nn3c2=O)c2ccccc21	-	-	-	-	-	-
CC1=NCCN1S(=O)(=O)c1c(C(C)C)cc(C(C)C)cc1C(C)C	-	-	?	.	-58	-
O=C(Nc1ccccc1)N(Cc1cccs1)C1CCCC1	?	-	?	-	-	-
Brc1ccc2nc(-c3ccco3)c(Cc3ccccc3)n2c1	?	-	?	-	-	-
CC1Cc2cc(S(=O)(=O)NCc3ccc(Cl)cc3)ccc2N1C(=O)C1CCC1 (configuration not stated)	23µM	-	13µM	-	.	.
CCCCNc1c(-c2cccc(OC)c2)nc2nc(C)cc(C)n12	18.4µM	-	16.4µM	-	-	-
Cc1ccc(NC(=O)c2cc(=O)c3ccccc3o2)cc1S(=O)(=O)N1CCOCC1	18µM	-	12µM	-	-	-
Cc1cc(NC(=O)Nc2nnc(N(C)C3CCCCC3)s2)ccc1Br	?	-	?	-	.	.
CC1CCN(C(=O)c2ccc(-c3ccccc3Cl)o2)CC1	-	-	?	.	-100	-
CN1C(=O)c2ccccc2Sc2ccc(NC(=O)NCc3cccc(Cl)c3)cc21	23µM	-	23µM	-	.	.
CN(Cc1ccccc1F)C(=O)CCNC(=O)c1ccc(C(C)(C)C)cc1	?	-	?	-	-	-
Cc1ccc(NC(=O)c2ccc(S(=O)(=O)N3CCOCC3)cc2)cc1	-	-	-	.	-	-
CCOC(=O)Cn1nc(/C=C/c2ccc(C(C)C)cc2)ccc1=O	15µM	-	?	28µM	-	-
CC1CCN(C2(O)C(=O)Nc3ccc(Cl)cc32)CC1 (configuration not stated)	-	-	-	13µM	-	-
